Measurements as given in PubChem BioAssay AID1159580 (chemical genetic matrix, 2015).
“And” between values parts separate entries of the source, which are not always exact repeats. Equal values may be shown once. In all, about 5,500 compounds went through this assay and about 2,000 (36%) were called active. Another 18% or so got no clear call; they are omitted. No stated cut-off is given here; in the data, active means normalized growth mostly below about 0.91 (no sharp cut-off); inconclusive means no clear call, values can overlap the other calls; inactive means mostly above about 0.92. The list shows a part of the results.

Assay: chemical genetic growth profiling, strain panel (AID 1159580);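 further: tested at 20 µM; growth read once vehicle control cultures reached saturation at 30 °C; 1 = growth at the plate median or of vehicle wells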
Settings: S. cerevisiae deletion strains, growth OD

Measured: normalized growth

C/C=C1\[C@H]2C=C(C)C[C@]1(N)c1ccc(=O)[nH]c1C2
inactive: locus YAL013W, strain DEP1, stronger effect = lower value 1.01 | locus YAL021C, strain ccr4, stronger effect = lower value 1 | locus YAL026C, strain drs2, stronger effect = lower value 1.03 | locus YAL030W, strain snc1, stronger effect = lower value 1.02 | locus YBL061C, strain skt5, stronger effect = lower value 1.01 | locus YBR009C, strain hhf1, stronger effect = lower value 1.03 | locus YBR021W, strain FUR4, stronger effect = lower value 1.01 | locus YBR023C, strain chs3, stronger effect = lower value 1.02 | locus YBR171W, strain sec66, stronger effect = lower value 1.03 | locus YBR229C, strain ROT2, stronger effect = lower value 1.01 | locus YBR231C, strain swc5, stronger effect = lower value 1.02 | locus YBR279W, strain paf1, stronger effect = lower value 1.02 | locus YCL011C, strain gbp2, stronger effect = lower value 1.02 | locus YCL016C, strain dcc1, stronger effect = lower value 1.01 | locus YCL029C, strain bik1, stronger effect = lower value 1.02 | locus YCL061C, strain MRC1, stronger effect = lower value 1.02 | locus YCL069W, strain vba3, stronger effect = lower value 1.02 | locus YCR088W, strain abp1, stronger effect = lower value 1.02 | locus YDL005C, strain med2, stronger effect = lower value 1.04 | locus YDL035C, strain GPR1, stronger effect = lower value 1.01 | locus YDL040C, strain nat1, stronger effect = lower value 1.01 | locus YDL074C, strain BRE1, stronger effect = lower value 1.01 | locus YDL101C, strain DUN1, stronger effect = lower value 1.01 | locus YDL134C, strain PPH21, stronger effect = lower value 1.01 | locus YDL185W, strain tfp1, stronger effect = lower value 1.02 | locus YDL192W, strain arf1, stronger effect = lower value 1.02 | locus YDR001C, strain nth1, stronger effect = lower value 1.01 | locus YDR069C, strain doa4, stronger effect = lower value 1.03 | locus YDR101C, strain arx1, stronger effect = lower value 1 | locus YDR137W, strain rgp1, stronger effect = lower value 1.01 | locus YDR150W, strain NUM1, stronger effect = lower value 1.02 | locus YDR159W, strain sac3, stronger effect = lower value 1.03 | locus YDR162C, strain NBP2, stronger effect = lower value 1.02 | locus YDR195W, strain ref2 0.989 | locus YDR297W, strain sur2, stronger effect = lower value 1.01 | locus YDR318W, strain mcm21, stronger effect = lower value 1.02 | locus YDR334W, strain swr1, stronger effect = lower value 1.03 | locus YDR335W, strain msn5, stronger effect = lower value 1.02 | locus YDR388W, stronger effect = lower value 1.01 | locus YDR392W, strain spt3, stronger effect = lower value 0.966 | locus YDR502C, strain sam2, stronger effect = lower value 1.01 | locus YEL003W, strain gim4, stronger effect = lower value 1.03 | locus YEL037C, strain rad23, stronger effect = lower value 1.02 | locus YEL061C, strain CIN8 (second series), stronger effect = lower value 1.03 | locus YEL061C, strain CIN8, stronger effect = lower value 1.01 | locus YER015W, strain faa2, stronger effect = lower value 1.02 | locus YER016W, strain bim1, stronger effect = lower value 1.03 | locus YER110C, stronger effect = lower value 1.01 | locus YER111C, strain swi4, stronger effect = lower value 1.03 | locus YER155C, strain BEM2 (second series), stronger effect = lower value 1.04 | locus YER155C, strain BEM2, stronger effect = lower value 1 | locus YER167W, strain BCK2, stronger effect = lower value 1.02 | locus YFR010W, strain ubp6, stronger effect = lower value 1.03 | locus YGL078C, strain dbp3, stronger effect = lower value 1.01 | locus YGL086W, strain mad1, stronger effect = lower value 1.01 | locus YGL167C, strain pmr1, stronger effect = lower value 1.02 | locus YGL173C, strain kem1, stronger effect = lower value 1.04 | locus YGL227W, strain vid30, stronger effect = lower value 1.03 | locus YGL240W, strain doc1, stronger effect = lower value 1.04 | locus YGL248W, strain PDE1, stronger effect = lower value 1.01 | locus YGL253W, strain hxk2, stronger effect = lower value 1.02 | locus YGR078C, strain PAC10, stronger effect = lower value 1.01 | locus YGR135W, strain pre9, stronger effect = lower value 1 | locus YGR229C, strain SMI1, stronger effect = lower value 1.01 | locus YGR252W, strain gcn5, stronger effect = lower value 1.01 | locus YHR013C, strain ard1, stronger effect = lower value 1.02 | locus YHR027C, strain rpn1, stronger effect = lower value 1.03 | locus YHR030C, strain SLT2, stronger effect = lower value 1 and 1.02 | locus YHR079C, strain IRE1 (second series), stronger effect = lower value 1.01 | locus YHR079C, strain IRE1, stronger effect = lower value 1.01 | locus YHR094C, strain hxt1, stronger effect = lower value 1.01 | locus YHR129C, strain ARP1, stronger effect = lower value 1 | locus YHR142W, strain chs7, stronger effect = lower value 0.992 | locus YHR200W, strain rpn10, stronger effect = lower value 1.02 | locus YIL066C, strain RNR3, stronger effect = lower value 1.02 | locus YIL073C, strain SPO22, stronger effect = lower value 1.08 | locus YIL125W, strain kgd1, stronger effect = lower value 1.02 | locus YIR030C, strain dcg1, stronger effect = lower value 1.01 | locus YJL092W, strain hpr5, stronger effect = lower value 1.03 | locus YJL095W, strain BCK1 (second series), stronger effect = lower value 1.01 | locus YJL095W, strain BCK1, stronger effect = lower value 0.989 and 0.995 | locus YJL115W, strain asf1, stronger effect = lower value 1.02 | locus YJL129C, strain trk1, stronger effect = lower value 1.02 | locus YJL134W, strain LCB3, stronger effect = lower value 1.01 | locus YJL154C, strain vps35, stronger effect = lower value 1.02 | locus YJL164C, strain tpk1, stronger effect = lower value 1.01 | locus YJL166W, strain qcr8, stronger effect = lower value 1.02 | locus YJL168C, strain set2, stronger effect = lower value 1.01 | locus YJL187C, strain SWE1 (second series), stronger effect = lower value 1 | locus YJL187C, strain SWE1, stronger effect = lower value 1.02 | locus YJR043C, strain POL32, stronger effect = lower value 1.01 | locus YJR066W, strain TOR1, stronger effect = lower value 0.96
